Among the data in PubChem BioAssay AID1259422 (The Scripps Research Institute Molecular Screening Center, 2018) are inhibition values, retold here.

What is called inhibition is the relative decrease from the control value, in per cent.

Out of some 640,000 compounds screened, about 9,300 (1.5%) were called active. What follows is part of a selection rich in actives, with near analogues and random picks from the rest. A number with no mark means an inactive call. Cut-off read from the data, not from the text of the source: active = inhibition above about 32%; inactive = the rest.

The nature of this experiment: TEAD-YAP interaction inhibition, primary screen, TEAD-YAP interaction inhibitor project, luminescence, HEK-TIYL cells (AID 1259422).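 Note: 0% = median of test compound wells and 100% = reference inhibitor wells.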 Particulars: TEAD-Gal4/YAP UAS-luciferase luminescence, at 9.12 µM, active compounds read high.
As for `C/C(=N/NC(=O)c1ccccn1)c1ccccc1`, the inhibition was 14.7%.
The result for `CC(C)NC(=O)Cn1nc2n(CC(=O)NC3CCCCC3C)c3ccccc3n2c1=O` (configuration not stated) reads 1.58%.
In the case of `c1ccc(Nc2nc(Nc3ccc(N4CCOCC4)cc3)nc3nc[nH]c23)cc1`, the inhibition is 24.1%.
The result for `CCN1C(=O)S/C(=C/c2cc(C)n(-c3cccnc3)c2C)C1=O` reads 50.4% (active); that for `CC1=C(C(=O)Nc2ccc(Cl)cc2)C(c2c(Cl)cccc2Cl)NC(=O)N1` (configuration not stated), 37.4% (active); that for `CCOc1ccc(NCCC(=O)c2ccc3c(c2)OCO3)cc1`, 6.84%.
The result for `COc1ccc(-c2cn3c4ccccc4n(CCN4CCOCC4)c3n2)cc1` reads -4.68%; that for `CCN(CC)C(=O)c1cc(-c2ccc(O)cc2)on1`, -1.47%.
The result for `CN1C(C)(C)CC(N(C)S(C)(=O)=O)CC1(C)C` reads -1.45%; that for `CC(=O)N1CCC(N(C(=O)C2CC2)c2ccc3c(c2)CCN3C(C)=O)CC1`, 46.4% (active); that for `CC12CCC(C(=O)N(NC(=O)c3ccccc3O)C1=O)C2(C)C` (configuration not stated), 74.3% (active).
In the case of `Cc1ccc(/C=N\NC(=O)c2cc(C(C)(C)C)[nH]n2)cc1`, the inhibition is 45.2% (active).
The result for `Cc1cc(C)c(OCCn2c(-c3ccc(Cl)cc3)nc3ccccc3c2=O)c(C)c1` reads -10.6%; that for `CCOc1cc(CN2CCC(C(=O)NCCc3ccccc3)CC2)ccc1O`, -8.29%; that for `COC(=O)N/N=C\c1ccc(-c2cccc(Cl)c2)o1`, -22.7%.
The result for `COc1ccc(-c2cc(C(F)(F)F)n3nc(C(=O)NCc4ccccc4Cl)cc3n2)cc1` reads -8.37%; that for `O=C(Nc1cccc(N2CCC(NCCc3ccco3)CC2)c1)c1ccncc1`, -5.63%; that for `COc1cc(C(=O)Nc2ccc3nc(N4CCN(c5ncccn5)CC4)cc(C)c3c2)cc(OC)c1OC`, 22.2%.
The result for `Cc1nn(C)c(C)c1NC(=O)c1c([N+](=O)[O-])cnn1C` reads 4.42%; that for `O=C(NCCc1ccc(O)cc1)c1csc(Nc2ccc3ncccc3c2)n1`, -1.97%.
With `CCNC(=O)CCc1nc(-c2cccc(C)c2)no1`, the inhibition was -13.2%.
The result for `Cc1cccc(Oc2ccc(NC(=O)c3cc(-c4ccccc4)nc4ccc(C)cc34)cc2)c1` reads -0.69%; that for `Fc1cnc(Nc2ccc(N3CCNCC3)cc2)cc1-n1cnc(Nc2ccccc2)n1`, 64.6% (active).
As for `COc1cc(Nc2nc(Nc3nccc4ccccc34)nc3c2ncn3-c2ccsc2)cc(OC)c1OC`, the inhibition was 12.9%.
The result for `COc1ccccc1Nc1nc(-c2ccc(Cl)cc2)cs1` reads -12%.
The result for `COC(=O)c1ccc(Nc2ncnc3nc[nH]c23)cc1` reads 12.4%; that for `OCCN1CCN(C(c2ccc(F)cc2)c2ccc3cccnc3c2O)CC1` (configuration not stated), 87.9% (active); that for `Cc1cccc(Nc2nc(-c3ccc(I)cc3)cs2)c1`, -33.1%.
Turning to `COc1ccc(/C=C2/SC(=O)N(CCCC(=O)Nc3ccc(C(=O)O)cc3)C2=O)cc1`, the inhibition was 80.5% (active).
The result for `CCCc1c(C(=O)N[C@H]2C[C@H]3C(=O)N[C@@H](CSCc4ccccc4)C(=O)N3C2)cnn1-c1ccccc1` reads 2.64%.
The result for `CC1CC1c1ccc(/C=C(\C#N)C(=O)Nc2cccc([N+](=O)[O-])c2)o1` (configuration not stated) reads -64.5%.
As to `CCOC(=O)C1=C(Cl)c2ccccc2NC1Cl` (configuration not stated), the inhibition was 2.33%.
The result for `CNC(=O)c1ccccc1Nc1cc(Nc2ccc(C(=O)N(C)C)cc2)ncc1C(F)(F)F` reads 77.1% (active); that for `Cc1ccc2c(c1)C(=O)c1cc3ccccc3nc1-2`, -59.4%.
The result for `CCOC(=O)N1CCN(C(=O)c2cc3cc4ccc(OC)cc4nc3o2)CC1` reads -1.56%; that for `O=C(Nc1ccc2c(c1)CN(C1CCOCC1)CC2)c1ccc(C(F)(F)F)cc1`, 17.5%.
The result for `Nc1cccc(-c2nc(NCCO)c3ncn(-c4ccccc4)c3n2)c1` reads 31.7%; that for `CCn1c(SCC(=O)Nc2nc3ccc(OC)cc3s2)nc2cccnc21`, 3.19%; that for `CCN1C(=O)/C(=C\c2cc(C)n(-c3ccccc3)c2C)C(C(=O)OC)=C1C`, 36.6% (active).
For the molecule `NC(=O)c1ccc(-c2nc(NC3CC3)c3ncn(C4CCCCC4)c3n2)cc1`, the inhibition was 18%.
On to `Cn1c(=O)cc(OCC(=O)NCCN2CCOCC2)c2ccccc21`, for which the inhibition is -3.6%.
The result for `COc1cc(C2C(C(=O)OC3CCCCC3)=C(C)NC3=C2C(=O)CC(c2ccccc2)C3)cc(Cl)c1O` (configuration not stated) reads -1.53%; that for `O=C(Nc1cccc(NC(=O)c2ccc(-c3ccccc3[N+](=O)[O-])o2)c1)c1ccco1`, -5.61%.
The result for `O=C1CCC(=O)N1CC(=O)N(Cc1ccccn1)c1nc2ccccc2s1` reads 18.1%; that for `O=C(COC(=O)CCN1C(=O)C2CC=CCC2C1=O)Nc1ncc(Cl)cc1Cl` (configuration not stated), 5.49%; that for `Cc1cccc2c(N)c3c(nc12)CCCC3`, -0.9%.
With `CCOC(=O)/C(N=Nc1ccc2c(c1)OCCO2)=C(/O)c1ccc([N+](=O)[O-])cc1`, the inhibition is 88.1% (active).
The result for `Cn1c(=O)n(C)c2cc(/C=C3/SC(=Nc4ccc(F)cc4)NC3=O)ccc21` reads -33.4%.
In the case of `CCOC(=O)c1ccc(NC(=O)COc2c(Br)cc(C=O)cc2OC)cc1`, the inhibition was -2.35%.
Take `O=C1C(Nc2ccc(F)c(F)c2)=C(N2CCCCC2)C(=O)c2ccccc21`: the inhibition was -7.95%.
The result for `CCOc1ccc(/C=N/NC(=O)c2cc(-c3cccs3)[nH]n2)cc1` reads -4.12%.
The result for `COc1ccccc1N1CCN(C(=O)CSc2nc3ccsc3c(=O)n2-c2ccccc2)CC1` reads 1.01%; that for `CCOc1ccc(/C(O)=C2/C(=O)C(=O)N(CCN(CC)CC)C2c2ccc(F)cc2)cc1C` (configuration not stated), -0.51%; that for `COc1ccc([N+](=O)[O-])cc1NC(=O)c1cnc(N2CCN(c3ncccn3)CC2)c2ccccc12`, 36.3% (active).
The result for `COc1cc(NC(=O)c2sc3ncn(Cc4ccccc4Cl)c(=O)c3c2C)cc(OC)c1OC` reads 0.99%.
Regarding `COC(=O)NNc1ncnc(N)c1[N+](=O)[O-]`, the inhibition was 2.66%.
The result for `S=C(S)NCCc1c[nH]c2ccccc12` reads 10.8%.
As to `Cc1ccc(C)c2nc(SCC(=O)N3CC(=O)Nc4ccccc43)c(C#N)cc12`, the inhibition is -2.34%.
The result for `CCc1ccc(NC(=O)CSC2=C(C#N)C(c3ccco3)C(C(=O)Nc3ccc(Cl)cc3)=C(C)N2)cc1` (configuration not stated) reads 26.3%; that for `CC(C)C(=O)NCC1CCC2(CCN(Cc3nc(-c4ccccc4)cs3)CC2)O1` (configuration not stated), 96.7% (active).
The result for `CCc1nc2sc(C(c3ccc(F)cc3)N3CCCC3)c(O)n2n1` (configuration not stated) reads -0.93%.
The result for `CCOC(=O)C1(Cc2cccc(F)c2)CCN(CCO)CC1` reads 2.96%.
As to `O=C(Nc1ccc(N2CCC(NCCc3ccco3)CC2)cc1)C1CCCC1`, the inhibition was 56.3% (active).
On to `CSc1cccc(Nc2nc3ccccc3n3cnnc23)c1`, for which the inhibition was -29.4%.
For the molecule `Nc1nc(SC(c2ccccc2)c2ccccc2)nc2sc3c(c12)CCCC3`, the inhibition is 5.46%.
`COc1ccc(Nc2nc3nonc3nc2Nc2ccc(OC)cc2OC)c(OC)c1`: the inhibition is -7.35%.
With `CC(=O)c1cccc(NC(=O)c2ncoc2-c2ccc(Cl)cc2)c1`, the inhibition is 2.52%.
The result for `CNC(=O)C(=O)Nc1cc(OC)ccc1OC` reads 10.2%; that for `COCCNC(=O)c1ccc(Sc2ccc(OC)cc2)c([N+](=O)[O-])c1`, -17%; that for `Cc1ccc(N2C(=O)Cc3c2nc(N)c2c(N)nc(N4CCCCC4)c(C#N)c32)cc1C`, 18.1%.
The result for `C=C(Br)Cn1c(C(C)O)nc2ccccc21` (configuration not stated) reads 1.71%; that for `Cc1cccc(C)c1NS(=O)(=O)c1ccc2c(c1)oc(=O)n2C`, -6.37%; that for `Cc1[nH]n(-c2ccc([N+](=O)[O-])cc2)c(=O)c1C=NCCN1CCN(C(=O)/C=C/c2ccccc2)CC1`, 13.1%.
The result for `Cc1nc2c(C(=O)NCc3ccc(F)cc3)cnn2c(C)c1Cc1cccc(Cl)c1` reads 0.57%; that for `CC(C)(C)c1ccc(OCC(=O)Nc2cc([N+](=O)[O-])ccc2O)cc1`, 77.8% (active).
With `COc1cc(NS(=O)(=O)c2ccc(N/C=C\C(=O)c3cccs3)cc2)nc(OC)n1`, the inhibition was -5.11%.
As for `CC1(C)CC(=O)C(N=Nc2cc(C(N)=O)c(Cl)cc2Cl)=C(O)C1`, the inhibition is -1.09%.
The result for `CC(=O)Nc1ccc(Nc2nc(N3CCN(c4ccccn4)CC3)nc3c2ncn3-c2ccsc2)cc1` reads 19.9%; that for `COc1cc(C(=O)NCc2n[nH]c(=S)n2-c2ccccc2)cc(OC)c1OC`, 3.36%; that for `COc1cc(N2CCOCC2)ccc1Nc1cc(Nc2ccccc2-n2cccn2)c(C(F)(F)F)cn1`, -8.57%.
The result for `COc1ccc2nc(NC(=O)CSc3nnnn3-c3ccccc3)sc2c1` reads 8.33%; that for `Cc1ccc(N=C2NC(=O)/C(=C\c3ccc(-c4ccccc4[N+](=O)[O-])o3)S2)c(C)c1`, -2.23%.
The result for `O=C(Nc1ccc(Oc2ccccc2)cc1)c1ccc(F)c(S(=O)(=O)N2CCc3ccccc3C2)c1` reads -0.62%; that for `O=[N+]([O-])c1ccc(S(=O)(=O)NCCSCc2ccco2)cc1`, 6.05%; that for `COCCNC(=O)c1cc2nc(-c3cccs3)cc(C(F)(F)F)n2n1`, 8.1%.
For `Cc1ccccc1CCNCc1ccc(C(=O)O)s1`, the inhibition was -4.88%.
As to `Cc1ccc(C)c(N(Cc2ccccc2C)S(C)(=O)=O)c1`, the inhibition is -3.99%.
The result for `O=S(=O)(c1ccc(Cl)c(C(F)(F)F)c1)N1CCNCC1` reads 3.58%; that for `c1ccc(-c2cc(NCCCn3ccnc3)nc(-c3ccccn3)n2)nc1`, 54.3% (active).
In the case of `COc1ccc(C(c2sc3ncnn3c2O)N2CC(C)OC(C)C2)cc1` (configuration not stated), the inhibition is 10.7%.
Consider `COCCSc1nc2c(c(=O)[nH]c(=O)n2C)n1Cc1ccccc1Cl`, for which the inhibition is 2.74%.
In the case of `Cc1cc2c(cc1C)NC(CC(=O)Nc1cccc([N+](=O)[O-])c1)C(=O)N2` (configuration not stated), the inhibition was -4.87%.
